Test [1] deals with turtle Androgen Receptor (AR), gene 101947425. Nature of the test: ATG_trAR_XSP2: Attagene TRANS-FACTORIAL Multi-Species (XSP2) HepG2 Assay for turtle Androgen Receptor (AR) (AID 2283815).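 On AC50: potency for gain of reporter signal meaning activation above DMSO baseline.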 In short, it runs like this: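 Reporter transcripts were quantified via RT-PCR and capillary electrophoresis and fitted upward against DMSO. Transiently transfected human HepG2 cells carrying NR-Gal4 chimeras were exposed 24 h, with 3 nM 6-alpha-fluorotestosterone plus 1.5 nM norgestrel added.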

Test [2] addresses zebrafish Estrogen Receptor (ER1), esr1 (gene 259252) (UniProt P57717). Nature of the test: ATG_zfER1_XSP2: Attagene TRANS-FACTORIAL Multi-Species (XSP2) HepG2 Assay for zebrafish Estrogen Receptor (ER1) (AID 2283816). Put shortly: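 After 24 h compound exposure, RNA from transfected HepG2 cells was reverse-transcribed and reporter transcripts resolved by capillary electrophoresis. The TRANS format reads exogenous zebrafish ER1-Gal4 chimera activity on GAL4-UAS elements; gain of signal against DMSO.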

In test [3] the target is chicken Estrogen Receptor (ERa), ESR1 (gene 396099) (UniProt P06212). Nature of the test: ATG_chERa_XSP2: Attagene TRANS-FACTORIAL Multi-Species (XSP2) HepG2 Assay for chicken Estrogen Receptor (ERa) (AID 2283817).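 Further: actives raise reporter signal above DMSO so AC50 reflects ER activation.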 In short, it runs like this: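 Exogenous chicken ERa-Gal4 chimera activity was assessed in transfected human liver HepG2 cells after 24 h of treatment. Induced reporter mRNA was quantified fluorescently by capillary electrophoresis, with DMSO as baseline.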
chicken Estrogen Receptor (ERa), ESR1 (gene 396099), sequence (P06212 whole entry, looked up, the tested form may be a part): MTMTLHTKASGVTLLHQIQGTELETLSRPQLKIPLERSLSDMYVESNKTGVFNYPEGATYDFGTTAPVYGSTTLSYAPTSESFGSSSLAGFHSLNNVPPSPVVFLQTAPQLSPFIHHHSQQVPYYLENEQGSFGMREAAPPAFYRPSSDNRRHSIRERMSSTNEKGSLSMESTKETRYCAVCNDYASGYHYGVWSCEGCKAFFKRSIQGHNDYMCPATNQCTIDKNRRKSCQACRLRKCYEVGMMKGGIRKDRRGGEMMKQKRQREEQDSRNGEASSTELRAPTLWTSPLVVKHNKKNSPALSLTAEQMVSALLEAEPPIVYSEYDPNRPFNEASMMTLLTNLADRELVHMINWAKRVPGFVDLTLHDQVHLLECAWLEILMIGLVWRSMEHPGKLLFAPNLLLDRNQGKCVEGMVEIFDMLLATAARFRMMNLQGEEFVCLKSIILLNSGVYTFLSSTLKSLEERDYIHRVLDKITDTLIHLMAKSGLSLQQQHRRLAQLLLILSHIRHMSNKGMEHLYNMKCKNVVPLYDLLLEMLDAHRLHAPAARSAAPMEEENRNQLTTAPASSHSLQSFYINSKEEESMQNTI

For test [4], the system named is zebrafish Estrogen Receptor (ER2a), gene 317734. Nature of the test: ATG_zfER2a_XSP2: Attagene TRANS-FACTORIAL Multi-Species (XSP2) HepG2 Assay for zebrafish Estrogen Receptor (ER2a) (AID 2283818).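 Further: hits raise reporter mRNA so AC50 reflects activation of zebrafish ER2a.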 The method, then:
(§1) ATG_XSP2_multi-species_TRANS is a cell-based, multiplexed assay created by modifying the existing Attagene TRANS-FACTORIAL system to include a panel of nuclear receptors from some or all the following species: human (Homo sapiens), mouse (Mus musculus), frog (Xenopus laevis), zebrafish (Danio rerio), chicken (Gallus gallus), and turtle (Chrysemys picta). The ECOTOX-FACTORIAL format uses HepG2, a human liver cell line, with measurements taken at 24 hours after chemical dosing in a 24-well plate. Xsp2 included 3 nM 6-alpha-fluorotestosterone and 1.5 nM norgestrel to stimulate the androgen receptor.ATG_zfER2a_XSP2 is one of 29 assay components measured or calculated from the ATG_XSP2_multi-species_TRANS assay. It is designed to make measurements of mRNA induction, a form of inducible reporter, as detected with fluorescence intensity signals by Reverse transcription polymerase chain reaction (RT-PCR) and Capillary electrophoresis technology.The assay endpoint ATG_zfER2a_XSP2 was analyzed in the positive analysis fitting direction relative to DMSO as the negative control and baseline of activity. Using a type of inducible reporter, measures of mRNA for gain-of-signal activity can be used to understand the reporter gene at the transcription factor-level as they relate to the gene ER. Furthermore, this assay endpoint can be referred to as a primary readout, because this assay has produced multiple assay endpoints where this one serves a reporter gene function. To generalize the intended target to other relatable targets, this assay endpoint is annotated to the nuclear receptor intended target family, where the subfamily is steroidal.
Human liver HepG2 cells are transiently transfected with multiple reporter transcription units (MRTUs) in 6-well plates using FuGene 6 reagent (Roche; 3 ml FuGene/1 mg DNA). The MRTU constructs are regulated by a cis-regulating element (promoter). […] A major difference between the CIS and TRANS system is that in CIS activities of endogenous TFs are measured, whereas the TRANS assay evaluates changes in activities of exogenous, chimeric NR-Gal4 proteins. […] At the end of 24 hour incubation, total RNA was isolated using TriZol reagent (Invitrogen). The isolated RNA is then reverse-transcribed using oligo(dT) primer and Mo-MLV reverse transcriptase (Invitrogen) with DNAse I (Ambion) treatment for 30 min. The one-tenth of the produced cDNA was amplified by PCR using Taq DNA polymerase (Invitrogen) and two reporter sequence-specific primers. The PCR products were fluorescently labeled by primer extension with 6-arboxyfluorescein (6-FAM) 5'-labeled reporter sequence-specific primer (2 min at 95 C, 20 s at 68 C and 10 min at 72 C) and these products were digested with 5U of HpaI (New England Biolabs) for 2h at 37 C. The fragments were purified using Qiaquick PCR columns (Qiagen), analyzed on an ABI 3130xL genetic analyzer (Applied Biosystems) with peak positions identified by using a set of X-rhodamine (ROX)-labeled MapMarker1000 molecular weight standards (BioVentures). The raw capillary electrophoresis data was processed using Attagraph software (Attagene).

Test [5] has as its system chicken Androgen Receptor (AR), gene 422165. Nature of the test: ATG_chAR_XSP2: Attagene TRANS-FACTORIAL Multi-Species (XSP2) HepG2 Assay for chicken Androgen Receptor (AR) (AID 2283819).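 Further: hits raise reporter mRNA above DMSO so potency is for activation.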 In short, it runs like this: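 Readout is reporter mRNA induction via RT-PCR/capillary electrophoresis after 24 h chemical exposure, positive direction relative to DMSO. Transiently transfected HepG2 express chimeric chicken AR–GAL4; AR stimulated by 3 nM 6-alpha-fluorotestosterone and 1.5 nM norgestrel.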

Test [6] concerns frog Estrogen Receptor (ER), gene 398734. Nature of the test: ATG_frER1_XSP2: Attagene TRANS-FACTORIAL Multi-Species (XSP2) HepG2 Assay for frog Estrogen Receptor (ER) (AID 2283821).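 Further: hits raise reporter mRNA above DMSO baseline so potency means agonist or activator.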 Put shortly: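 Gain-of-signal mRNA reporter assay, HepG2 human liver cells, 24 h dosing; transcripts read by fluorescent RT-PCR fragment analysis, DMSO as negative control.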
For test [7], the system named is zebrafish Estrogen Receptor (ER2b), gene 317733. Nature of the test: ATG_zfER2b_XSP2: Attagene TRANS-FACTORIAL Multi-Species (XSP2) HepG2 Assay for zebrafish Estrogen Receptor (ER2b) (AID 2283823).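 Further: fitted upward as reporter gain over DMSO so potency reflects activation.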 Put shortly:
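Reporter transcripts quantified by RT-PCR, fluorescent labelling and capillary electrophoresis after 24 h dosing of transfected HepG2 expressing zebrafish ER2b-GAL4 fusion. Medium contained 3 nM 6-alpha-fluorotestosterone plus 1.5 nM norgestrel; DMSO baseline.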

Test [8] in a line: ATG_M_19_XSP2: Attagene TRANS-FACTORIAL Multi-Species (XSP2) HepG2 Assay for M32 Transcription Factor (Internal Marker) (AID 2283822). In short, it runs like this:
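Internal background marker in a multi-species nuclear receptor TRANS panel: transfected HepG2 cells exposed 24 h, with 3 nM 6-alpha-fluorotestosterone and 1.5 nM norgestrel present. Readout is RT-PCR of reporter transcripts resolved by capillary electrophoresis, gain-of-signal versus DMSO.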

The test system of test [9] is frog Androgen Receptor (AR), gene 399456. Nature of the test: ATG_frAR_XSP2: Attagene TRANS-FACTORIAL Multi-Species (XSP2) HepG2 Assay for frog Androgen Receptor (AR) (AID 2283824).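 Further: reporter mRNA from GAL4-UAS units driven by Xenopus AR-Gal4 chimera; actives raise reporter signal above DMSO so AC50 reflects agonist-like induction.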 The procedure:
as §1, with “receptor.ATG_frAR_XSP2” for “receptor.ATG_zfER2a_XSP2”, “ATG_frAR_XSP2” for “ATG_zfER2a_XSP2”, “Using a type of inducible reporter, measures of mRNA for gain-of-signal activity can be used to understand the reporter gene at the transcription factor-level as they relate to the gene ER.” left out, “To generalize the intended target to other relatable targets, this assay endpoint is annotated to the nuclear receptor intended target family, where the subfamily is steroidal.” left out

Test [10] relates to zebrafish Androgen Receptor (AR), gene 100005148. Nature of the test: ATG_zfAR_XSP2: Attagene TRANS-FACTORIAL Multi-Species (XSP2) HepG2 Assay for zebrafish Androgen Receptor (AR) (AID 2283825).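 Further: hits raise reporter mRNA above DMSO so AC50 reflects agonist-type gain.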 In short, it runs like this: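 After 24 h compound exposure in medium with 3 nM 6-alpha-fluorotestosterone plus 1.5 nM norgestrel, HepG2 cells carrying zebrafish AR–GAL4 reporter constructs were assessed for reporter mRNA gain by RT-PCR and capillary electrophoresis.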

In PubChem BioAssay (EPA / NIEHS) one finds outcome and AC50 data, which are given here for six compounds.

As a reminder, the AC50 is the concentration giving half of the maximal activity seen.

Molecules are shown by their SMILES. Where “and” joins values, the source holds several entries; their conditions need not be identical. Identical values can stand only once. Records with an inconclusive call do not appear. Where a structure was tested more than once in an assay, its records may differ in their call. Calls of active or inactive are those of the source. How the source made its calls: active means hit-call score of the fitted dose curve at least 0.9, where 1 is the maximum; inconclusive means response in the unintended direction; inactive means score below 0.9.

zebrafish Estrogen Receptor (ER1), esr1 (gene 259252), sequence (P57717 whole entry, looked up, the tested form may be a part): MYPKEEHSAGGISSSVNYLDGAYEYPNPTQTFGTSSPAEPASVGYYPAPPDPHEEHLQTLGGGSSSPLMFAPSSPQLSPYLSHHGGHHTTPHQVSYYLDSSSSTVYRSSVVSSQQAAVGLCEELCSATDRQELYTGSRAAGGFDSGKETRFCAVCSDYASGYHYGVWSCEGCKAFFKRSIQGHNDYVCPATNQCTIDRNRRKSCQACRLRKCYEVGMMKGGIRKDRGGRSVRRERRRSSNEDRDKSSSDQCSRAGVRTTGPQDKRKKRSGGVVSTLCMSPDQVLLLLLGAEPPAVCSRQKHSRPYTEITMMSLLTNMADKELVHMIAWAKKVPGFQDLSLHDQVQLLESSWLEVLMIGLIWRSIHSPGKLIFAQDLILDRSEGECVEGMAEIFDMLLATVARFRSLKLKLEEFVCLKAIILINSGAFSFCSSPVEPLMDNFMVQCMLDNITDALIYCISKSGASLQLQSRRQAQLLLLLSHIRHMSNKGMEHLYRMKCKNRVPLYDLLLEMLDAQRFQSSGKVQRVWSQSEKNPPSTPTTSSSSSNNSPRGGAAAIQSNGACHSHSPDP

Regarding `CC(C)(C)c1ccc(S)cc1`, the call in test [1], in test [2], in [3], in test [5] and in test [6] was inactive. The AC50 is 100 µM (active) in test [4] and 179 µM (active) in test [7].
Turning to `CC/C(=C(\c1ccccc1)c1ccc(OCCN(C)C)cc1)c1ccccc1`, the compound was called inactive in [4], in [6] and in test [8].
As for `O=c1cc(-c2ccc(O)cc2)oc2cc(O)cc(O)c12`, the AC50 in test [2] is 2.58 µM (active) and 764 nM (active); in [3] it was 1.67 µM (active) and 768 nM (active); in [4] it was 1.1 µM (active) and 677 nM (active); in test [6], 767 nM (active); in test [7], 1.69 µM (active) and 1.07 µM (active). For the same compound, the call in test [6] was inactive.
As for `CCCCCCCCOC(=O)c1ccc(O)cc1`, the AC50 in [1] was 33.4 µM (active); in [3], 18 µM (active) and 788 nM (active); in test [4] it was 11 µM (active) and 3.51 µM (active); in test [5] it was 33.4 µM (active); in test [6] it was 20.9 µM (active) and 2.94 µM (active); in test [7] it was 14.9 µM (active) and 2.94 µM (active). Further, in test [9], the AC50 was 33.4 µM (active). The result in test [1], in test [2], in [5] and in [10] was inactive.
On to `C#C[C@]1(O)CC[C@H]2[C@@H]3CCc4cc(O)ccc4[C@H]3CC[C@@]21C`, for which the values for the AC50 in [2], in test [4] and in test [7] were 2.55 nM (active), 4.88e-05 µM (active) and 0.000204 µM (active), respectively.
Consider `CCCCCC(=O)O[C@]1(C(C)=O)CC[C@H]2[C@@H]3CCC4=CC(=O)CC[C@]4(C)[C@H]3CC[C@@]21C`, for which the result in test [2] and in [6] was inactive. The AC50 is 172 µM (active) in test [4] and 7.02 µM (active) in test [7].
